GLP1R ag: qHTS of GLP-1 Receptor Agonists; HEK293 GLP-1R CRE-luciferase, luminescence, 4-6 h; cells express a hypersensitive GLP-1R form; actives 0.007% (n = 380,000); Potency, µM (highest dose often 45.6 µM), for inactives: top-dose activation, hits mostly activators; Glucagon-like peptide 1 receptor (Homo sapiens), P43220; note: potency is the fitted concentration of half-maximal effect; % of control where 0% means no effect
D3 ag: qHTS of D3 Dopamine Receptor Agonist: qHTS | max activation, % | actives 0.58% (n = 410,000) | D3R DiscoveRx beta-arrestin cells, luminescence, 90 min; in the data active = max activation above about 30%; note: 0% is about no effect
Target sequence (P35462 whole entry, looked up): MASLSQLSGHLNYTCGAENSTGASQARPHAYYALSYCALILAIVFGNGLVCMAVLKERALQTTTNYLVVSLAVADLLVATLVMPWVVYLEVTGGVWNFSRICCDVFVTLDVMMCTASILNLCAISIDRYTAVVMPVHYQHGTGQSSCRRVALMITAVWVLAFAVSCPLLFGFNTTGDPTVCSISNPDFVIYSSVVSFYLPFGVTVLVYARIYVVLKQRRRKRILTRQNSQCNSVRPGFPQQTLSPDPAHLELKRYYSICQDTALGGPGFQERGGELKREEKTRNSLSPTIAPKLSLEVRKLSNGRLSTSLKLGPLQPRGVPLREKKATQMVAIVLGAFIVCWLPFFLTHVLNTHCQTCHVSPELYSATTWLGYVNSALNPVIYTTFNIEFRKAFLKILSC
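Cells at 1500/well, incubated overnight, then treated with pinned compounds (dopamine as control) for 90 min at 37 degrees C. DiscoveRx reagent added for 30 - 60 minutes at room temperature; luminescence read.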
DRD3 antagonist: qHTS of D3 Dopamine Receptor Antagonist: qHTS; D(3) dopamine receptor (Homo sapiens), P35462; D3R cells, DiscoveRx beta-arrestin luminescence, antagonist mode; active compounds read low; max response, negative = inhibition, %; actives 2.5% (n = 360,000); AID 652054, 2013; in the data active = max response below about -50%; inconclusive = no clear call, values can overlap the other calls; note: % is set by controls: 0 for no effect and ±100 for the full control effect
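Cells expressing the human receptor were seeded at 1500 cells/well, incubated overnight at 37 degrees C in 5% CO2, then exposed to library compounds with dopamine controls for 90 minutes at 37 degrees C before luminescent detection.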
GLP-1R inv ag: qHTS of GLP-1 Receptor Inverse Agonists (Inhibition Mode). Glucagon-like peptide 1 receptor (Homo sapiens), P43220. HEK293 GLP-1R CRE-luciferase, luminescence, 24 h; GLP-1R form is constitutively active. Potency, µM (top dose mostly 38.3 µM), without a hit: at the top dose activity change, negative = inhibition, most hits filed as inhibitors. actives 1.6% (n = 410,000). AID 624417, 2012; note: potency is the fitted concentration of half-maximal effect; % is set by controls: 0 for no effect and ±100 for the full control effect; nearly all actives have a fitted effect of over 55% in size
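Luminescence readout: a drop in cAMP-driven luciferase signal flags inverse agonism at a constitutively active GLP-1R stably expressed in HEK293. Compound exposure lasted 24 hr at 37 deg C, 5% CO2.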
* = called active by the depositor; ? = inconclusive; . = no result given; ! = a repeat was not active. This is a sample that favours compounds with a hit; in the whole collection about 4.3% have one here. Unless noted, calls come from the whole dose curve; as a rule, active = well fitted curve in the direction sought with a large enough effect; inconclusive = small, poorly fitted or top-dose-only effect, or another doubt; inactive = no such curve, though single readings can be large; an effect the other way counts as inactive or inconclusive.

SMILES	GLP1R ag	D3 ag	DRD3 antagonist	GLP-1R inv ag
CCNC(=O)Cc1c(OC)ccc2cc(Br)ccc12	-4.8%	-1.3	7.0	-17.8%
COc1ccc(-n2ncc(N(C)n3cccc3)c(Cl)c2=O)cc1	-8.9%	1.6	-22.5	-20.4%
CC(=O)N(/N=C1\Sc2ccccc2C1=O)c1ccccc1	-9.2%	-2.5	-58.6*	16.0%
O=C(c1cc2cc(Cl)ccc2oc1=O)N1CCCCCCC1	-2.3%	0.2	27.6	-3.3%
O=C(NCCc1ccc(Cl)cc1)c1cnc2sc(N3CCCCC3)nn2c1=O	.	7.0	.	4.4%
COc1ccc(-c2cc(C(F)(F)F)n3nc(C(=O)Nc4cccc(C(F)(F)F)c4)c(Br)c3n2)cc1	.	2.6	.	2.4%
COc1cc(NCc2ccccc2)c2ncn(C(C)C)c2c1	9.8%	2.9	0.7	?
COc1ccc(-c2cc(C(F)(F)F)n3nc(C(=O)O)cc3n2)cc1OC	-4.7%	-6.3	-13.3	34.0%
CC1CCc2c(sc(NC(=O)c3cc4nc(-c5ccc(Cl)cc5)cc(C(F)(F)F)n4n3)c2C#N)C1 (stereo not given)	.	8.9	.	-4.8%
CN1CCN(C(=S)SCC(=O)N2CCCc3ccccc32)CC1	4.3%	-50.1	-60.5*	?
Cc1cc(OCC(O)CN2CCc3ccccc3C2)ccc1Cl (stereo not given)	-5.7%	-19.7	-98.1*	7.08µM*
O=C(Nc1ccc2c(c1)OCCO2)c1cccc(Cl)c1Cl	-2.2%	-1.9	4.1	11.2µM*
CC1CCCCN1CCNC(=O)Cn1nc(-c2ccccc2)ccc1=O (stereo not given)	1.4%	-11.1	-98.0*	0.0%
O=C(c1ccc(Cl)c(S(=O)(=O)NCc2ccccc2)c1)N1CCN(c2ccccn2)CC1	1.5%	15.5	-70.7*	-18.3%
O=C(CSc1n[nH]c(-c2ccncc2)n1)c1ccccc1	0.1%	-4.7	-12.5	17.5%
CCCCCCSc1cccc(-c2nc3ccccn3c2NCc2ccccc2)c1	4.5%	96.1*!	177.9	?
CC(=O)N1CCC2(CC1)OC(=O)C(C)=C2C(=O)NCc1cccc(Cl)c1	.	-3.1	.	5.9%
COC(=O)c1ccc(Cn2c(SCc3cccc(C)c3)nc3ccncc32)cc1	.	-13.4	.	17.7%
CCCCNc1c(-c2ccccn2)nc2nc(C)cc(C)n12	4.5%	2.5	26.0	20.4%
CCCCC(c1nnnn1CCOC)N1CCN(Cc2ccccc2)CC1 (stereo not given)	-1.0%	-1.3	-80.4*	-10.9%
COc1ccc(C(CNC(=O)C(CCSC)NC(=O)c2ccccc2Cl)N2CCCC2)cc1 (stereo not given)	4.6%	-8.0	-20.4	-24.6%
CO[C@H]1C[C@@H]2CC[C@@H](C)[C@@](O)(O2)C(=O)C(=O)N2CCCC[C@H]2C(=O)O[C@H]([C@H](C)C[C@@H]2CC[C@@H](OCCO)[C@H](OC)C2)CC(=O)[C@H](C)/C=C(\C)[C@@H](O)[C@@H](OC)C(=O)[C@H](C)C[C@H](C)/C=C/C=C/C=C/1C	14.5%	-7.4	.	.
ClC(Cl)(c1nnnn1-c1ccccc1)c1nnnn1-c1ccccc1	-42.7%	-8.1	-72.0*	?
O=C1/C(=C/c2cccs2)Cc2ccccc21	-0.5%	-0.8	-5.4	3.9%
COc1ccc(-c2oc3ccc(N4CCOCC4)cc3c2C#CC2(O)CCCCC2)cc1	?	84.4*	89.9	3.0%
SMILES	GLP1R ag	D3 ag	DRD3 antagonist	GLP-1R inv ag
CCOc1cc(S(=O)(=O)N(Cc2ccccc2)Cc2ccccc2)c(OCC)cc1-n1cnnn1	7.7%	-3.0	-62.5*	-6.1%
COc1cc2c(cc1OC)[C@H](Cc1ccc(O)cc1)NCC2	3.3%	-24.1	-62.4*	41.2%
COc1ccc(Nc2nnc(SCC(=O)/C=C3/N(C)c4ccccc4C3(C)C)s2)cc1	-1.6%	1.5	6.6	11.2µM*
O=C(CCS(=O)(=O)c1cc2c3c(c1)CCN3C(=O)CC2)Nc1cccc(Br)c1	.	-2.5	.	-5.8%
O=C(NC(=S)Nc1ccc(N2CCOCC2)cc1)c1cccc([N+](=O)[O-])c1	-19.9%	1.8	0.9	2.9%
Cc1ccc(SCC(=O)Nc2ccccc2N2CCOCC2)cc1	11.3%	3.6	21.3	7.94µM*
CN=c1scc(-c2cccs2)n1/N=C/c1ccccc1O	-6.7%	3.3	28.1	?
N#Cc1ccc(/C=N/N=C(N)N)cc1	-9.5%	10.0	0.0	9.6%

Screening data from PubChem BioAssay.
